# Measurements published in PubChem BioAssay (NCI).
# Compounds without any hit were thinned out: in the full panel of roughly 83,000, 20% have a hit.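 Single-dose data. Exposure time 48 hours. Values below 10 considered active.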 A number with no mark means an inactive call. The source made the active and inactive calls.
# Experiments:
# Test in all cases: NCI-60 one-dose screen, 48 h (100 = growth as untreated, 0 = no growth, -100 = all killed)
# Conditions in all cases: 10 µM unless noted
# SK-MEL-2 melanoma = system: SK-MEL-2 melanoma
# EKVX NSCLC = system: EKVX NSCLC
# SN12C renal = system: SN12C renal
# TK-10 renal = system: TK-10 renal
# ACHN renal = system: ACHN renal
# CAKI-1 renal = system: CAKI-1 renal
# A498 renal = system: A498 renal
# CCRF-CEM leukemia = system: CCRF-CEM leukemia
# MOLT-4 leukemia = system: MOLT-4 leukemia
# SR leukemia = system: SR leukemia
# RPMI-8226 leukemia = system: RPMI-8226 leukemia
# OVCAR-8 ovarian = system: OVCAR-8 ovarian
# OVCAR-5 ovarian = system: OVCAR-5 ovarian
# OVCAR-4 ovarian = system: OVCAR-4 ovarian
# SK-OV-3 ovarian = system: SK-OV-3 ovarian
# IGROV1 ovarian = system: IGROV1 ovarian
# OVCAR-3 ovarian = system: OVCAR-3 ovarian
# HS 578T breast = system: HS 578T breast
# NCI/ADR-RES ovarian = system: NCI/ADR-RES ovarian
# UO-31 renal = system: UO-31 renal
Compound,growth (SK-MEL-2 melanoma),growth (EKVX NSCLC) [%],growth (SN12C renal) [%],growth (TK-10 renal),growth (ACHN renal),growth (CAKI-1 renal) [%],growth (A498 renal),growth (CCRF-CEM leukemia),growth (MOLT-4 leukemia),growth (SR leukemia),growth (RPMI-8226 leukemia),growth (OVCAR-8 ovarian),growth (OVCAR-5 ovarian) [%],growth (OVCAR-4 ovarian),growth (SK-OV-3 ovarian) [%],growth (IGROV1 ovarian),growth (OVCAR-3 ovarian),growth (HS 578T breast) [%],growth (NCI/ADR-RES ovarian) [%],growth (UO-31 renal) [%]
Cc1cc2cc3cc(C)c(N(C)C)cc3nc2cc1N(C)C,-31.8% (active),34.6,15.3,-14.6% (active),39.1%,43.7,52.8%,17.3%,29.1%,25%,-0.205% (active),22.5%,53.9,32.4%,17.7,-13.8% (active),-25.5% (active),31.7,82.5,–
O=C1C=CC(=O)c2c1nc1n2CCCC1,70.6%,104,74,109%,81.1%,95.7,96.3%,58.8%,90.3%,–,116%,92%,112,101%,92.5,103%,21%,73.1,89.6,–
C=C1C(=O)O[C@H]2[C@H]1CC/C(Cn1cc(Cc3c[nH]c4ccccc34)nn1)=C\CC[C@@]1(C)O[C@@H]21,51.2%,53.6,39.4,14.7%,-36.1% (active),31.7,64.3%,-17.1% (active),-1.1% (active),-5.78% (active),-26% (active),0.832% (active),76.2,43.8%,97.1,–,-28.3% (active),73.5,85.8,–
Nc1cccc(NC(=O)C(=O)Nc2cccc(N)c2)c1,97.6%,94,88.6,122%,85.8%,78.1,89.6%,97.9%,98.1%,115%,88.1%,94.8%,94.5,126%,117,75.7%,101%,89.8,93.1,–
Nc1nc(SCc2ccccc2)c2ncn(C3CCCC3)c2n1,94.6%,99.6,107,125%,-81.5% (active),102,102%,96.3%,113%,81.4%,92.9%,110%,96.4,101%,107,–,112%,139,92.5,–
Fc1ccc(Cc2ccc(F)cc2)cc1,111%,105,95.7,101%,104%,94.8,99.7%,107%,94.5%,116%,108%,108%,102,101%,107,102%,112%,114,101,–
CCn1cc2c(cc1=O)-c1nc3ccccc3c3ccnc(c13)C2=O,62.3%,87.8,16.5,86.1%,10.1%,60,81.7%,104%,80.6%,15.1%,80.1%,55.2%,105,80.7%,45.8,70.2%,73.8%,94.4,71.8,–
O=C(COCc1c(-c2ccccc2)no[n+]1[O-])Nc1ccc(C(=O)/C=C/c2ccc3c(c2)OCO3)cc1,134%,108,102,–,94.6%,91.7,111%,82.4%,77.2%,–,–,87.5%,99.4,114%,112,95.2%,113%,101,106,87.4
Nc1c(C(=O)Nc2cccc3c2OCCO3)sc2nc3c(cc12)C(=O)CCC3,64.9%,24.7,41.3,73.3%,55.4%,47.6,-1.97% (active),16.5%,57.6%,36.3%,33.7%,51.8%,36.1,71%,70.5,48%,16.2%,29.5,14.1,–
Oc1cc(O)c2c(=S)cc(-c3ccc(Cl)cc3)oc2c1,4.4% (active),70.2,25.5,58.9%,23.6%,76.5,59.1%,15.8%,24.1%,36.1%,–,35%,60.3,6.46% (active),61.8,26.1%,17.6%,40.5,25.5,–
O=[N+]([O-])c1cccc(-c2nc3sccn3c2-c2ccnc(NCCCNS(=O)(=O)c3ccc(Br)cc3)n2)c1,47%,59.4,53,102%,46.7%,41.4,52.8%,18.6%,19.7%,51.8%,9.86% (active),28.2%,114,32.7%,92.5,–,51.2%,87.7,23.1,–
